Measurements taken from PubChem BioAssay AID2806 (Sanford-Burnham Center for Chemical Genomics, 2010).
Out of some 330,000 compounds screened, about 660 (0.2%) were called active.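 Rule for the calls: active = inhibition of at least 40% at 10 µM in the primary screen; inactive = the rest.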 Only a selection was taken, and actives are over-represented in it overall.

system: intestinal alkaline phosphatase [Mus musculus]; test: inhibitors of mouse IAP, primary screen, biochemical, luminescence, uHTS (AID 2806); settings: purified mouse IAP, CDP-Star luminescence, 30 min; at 10 µM; hits give high values;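 note: plate controls were DMSO with enzyme for no effect and no enzyme wells for full effect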

SMILES | inhibition
COC(=O)C1=C(c2cc3ccccc3s2)C[C@@H]2CC[C@H]1N2C(=O)NCc1cccc2ccccc12 | 1% (inactive)
Cc1cc(C(=O)OCC(=O)Nc2c(F)cccc2F)c(C)n1C1CC1 | 7.2% (inactive)
O=C1NC(=O)N(Cc2ccco2)C(=O)/C1=C\c1ccc(-c2ccc(F)cc2)o1 | 64.1% (active)
O=C1NC(=O)N(CCc2ccc(F)cc2)C(=O)/C1=C/C=C/c1ccccc1 | 1.6% (inactive)
CNCC(O)c1cc(F)c(OCc2ccccc2)c(OCc2ccccc2)c1F (stereo not given) | 5.2% (inactive)
COc1ccc2c(c1)[C@]13CCCCC1C(C2)N(C)CC3 (stereo not given in full) | 0.8% (inactive)
CSc1ccc(C(=O)C2CCCN(Cc3ccn[nH]3)C2)cc1 (stereo not given) | -3.6% (inactive)
O=Cc1cn(Cc2ccc(F)cc2Cl)c2ccccc12 | -2% (inactive)
CC1CCCCN1Cc1cccnc1 (stereo not given) | 0.7% (inactive)
COc1ccc(N2C(=O)/C(=C/c3ccco3)C(=O)NC2=S)cc1 | 42.1% (active)
O=C1NC(=O)N(Cc2ccco2)C(=O)/C1=C\c1cccn1CCOc1ccccc1 | 40.7% (active)
COc1cccc(N2C(=O)NC(=O)/C(=C\c3ccc([N+](=O)[O-])s3)C2=O)c1 | 34.9% (inactive)
O=C(O)COc1ccccc1/C=C1\C(=O)NC(=O)N(CCC2=CCCCC2)C1=O | 0.6% (inactive)
O=C1NC(=O)N(c2ccccc2)C(=O)/C1=C/c1ccc([N+](=O)[O-])s1 | 26.5% (inactive)
Oc1ccc2c3c1OC1[C@H](O)CC[C@@]4(O)[C@@H](C2)N(CC2CC2)CC[C@]314 (stereo not given in full) | 1.2% (inactive)
